From PubChem BioAssay (NCATS)
“And” between values parts separate entries of the source, which are not always exact repeats. Equal values may be shown once. Inconclusive results are not listed. The source made the active and inactive calls. Unless noted, the call rests on the fitted dose curve; in most records, active means well fitted curve in the direction sought with a large enough effect; inconclusive means small, poorly fitted or top-dose-only effect, or another doubt; inactive means no such curve, though single readings can be large; an effect the other way counts as inactive or inconclusive.

What was measured:
[1] = P-glycoprotein substrates identified in KB-3-1 adenocarcinoma cell line, qHTS therapeutic library screen (AID 1346986); conditions: KB-3-1 parental cells viability, CellTiter-Glo, 72 h; at 44.5 µM (top of the series); further: nearly all actives have a fitted effect of over 60% in size
Method in brief: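 Viability read by CellTiter-Glo after 72 h compound exposure in dose-response of KB-3-1 and KB-8-5-11 (P-gp-high) cells. Hits needed AC50 < 10 uM, >50% maximum response and curve class -1.1 to -2.4. Cherry-picks retested ± tariquidar, including pcDNA/MDR-19 HEK-293 pair.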

[2] = P-glycoprotein substrates identified in KB-8-5-11 adenocarcinoma cell line, qHTS therapeutic library screen (AID 1346987); further: nearly all actives have a fitted effect of over 65% in size; further: potency means the concentration at half of the fitted maximal effect
Method in brief: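 Compounds are pinned in dose-response onto KB-8-5-11 cells (500 cells/well, colchicine-free medium) and left 72 h at 37 degree C. CellTiter-Glo luminescence then yields AC50 values.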

[3] = NS1 protein of Zika virus - qHTS assay to identify small molecule inhibitors in human HEK 293 cells (AID 1347053); further: nearly all actives have a fitted effect of over 55% in size; further: potency means the concentration at half of the fitted maximal effect
Method in brief: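 TR-FRET signal from two anti-ZIKV NS1 antibodies quantified NS1 in HEK 293 cells 24 h after MR766 infection at MOI = 0.5; compounds were added 1 h before virus. Uninfected cells and infected cells defined the NS1 normalization range.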

[4] = qHTS of pediatric cancer cell lines to identify multiple opportunities for drug repurposing: Primary screen for TC32 cells (AID 1347089); further: nearly all actives have a fitted effect of over 60% in size; further: potency means the concentration at half of the fitted maximal effect
Method in brief: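 A viability screen of TC32 cells was run over 48 h, with primary MIPE doses spanning 0.78 nM–46 µM and NPC doses 0.59 nM–46 µM. ATP luminescence (CellTiter-Glo) served as the read-out.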

[5] = qHTS of pediatric cancer cell lines to identify multiple opportunities for drug repurposing: Primary screen for DAOY cells (AID 1347090); further: nearly all actives have a fitted effect of over 55% in size; further: potency means the concentration at half of the fitted maximal effect
Method in brief: (§1)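 Cell viability, CellTiter-Glo luminescence; 500-1,000 cells/well, 8- or 11-point titration, 48 h compound exposure at 37 degrees C, 5% CO2. Controls: DMSO neutral, bortezomib 2.3 µM final as positive.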

[6] = qHTS of pediatric cancer cell lines to identify multiple opportunities for drug repurposing: Primary screen for A673 cells (AID 1347092); further: nearly all actives have a fitted effect of over 45% in size; further: potency means the concentration at half of the fitted maximal effect
Method in brief: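 Titration-based qHTS on A673 cells: MIPE compounds spanned 11 points (0.78 nM to 46 µM final), NPC compounds 8 points (0.59 nM to 46 µM final). Viability after 48 h was measured by ATP luminescence.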

[7] = qHTS of pediatric cancer cell lines to identify multiple opportunities for drug repurposing: Primary screen for SK-N-MC cells (AID 1347093); further: potency means the concentration at half of the fitted maximal effect
Method in brief: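 Metabolically active cells were quantified by ATP-dependent luminescence (CellTiter-Glo, 15 min at room temperature) following 48 h treatment. Cells had been plated at 500-1,000 per well and settled for 5 h beforehand.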

[8] = qHTS of pediatric cancer cell lines to identify multiple opportunities for drug repurposing: Primary screen for BT-37 cells (AID 1347094); further: potency means the concentration at half of the fitted maximal effect
Method in brief: (§2)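 CRCs from 8- or 11-point titrations (lowest final 0.59 nM NPC, 0.78 nM MIPE). Cell viability: CellTiter-Glo after 48 h incubation, 15 min room-temperature development, luminescence imaging.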

[9] = qHTS of pediatric cancer cell lines to identify multiple opportunities for drug repurposing: Primary screen for NB-EBc1 cells (AID 1347095); further: potency means the concentration at half of the fitted maximal effect
Method in brief: as §2

[10] = qHTS of pediatric cancer cell lines to identify multiple opportunities for drug repurposing: Primary screen for U-2 OS cells (AID 1347096); further: nearly all actives have a fitted effect of over 50% in size
Method in brief: (§3)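 Cells (500-1,000/well) rested 5 h, then received compounds for 48 h; metabolically active cells were measured by CellTiter-Glo luminescence. Final concentrations spanned up to 46 µM (MIPE, 11-point) or 0.59 nM-46 µM (NPC, 8-point) in primary screens, 11-point in follow-ups.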

[11] = qHTS of pediatric cancer cell lines to identify multiple opportunities for drug repurposing: Primary screen for Saos-2 cells (AID 1347097); further: nearly all actives have a fitted effect of over 40% in size; further: potency means the concentration at half of the fitted maximal effect
Method in brief: as §2

[12] = qHTS of pediatric cancer cell lines to identify multiple opportunities for drug repurposing: Primary screen for SK-N-SH cells (AID 1347098); further: nearly all actives have a fitted effect of over 65% in size; further: potency means the concentration at half of the fitted maximal effect
Method in brief: as §3

[13] = Identifying Small Molecule Inhibitors of Pancreatic Cancer Stem Cells (A278, Adherent) (AID 1259361); further: nearly all actives have a fitted effect of over 35% in size
Method in brief: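 Pre-formed 14-day tumor spheroids or adherent cells dosed and incubated 48 h, 37C, 5% CO2. Viability assessed by CellTiter-Glo.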

[14] = target: Tyrosine-protein phosphatase non-receptor type substrate 1 (Homo sapiens) + Leukocyte surface antigen CD47 (Homo sapiens) (UniProt P78324+Q08722); experiment: CD47-SIRPalpha protein protein interaction - LANCE assay qHTS validation (AID 1347057; active means well fitted curve in the direction sought with a large enough effect in the signal ratio, with a control signal flat, not every such curve was filed as active; the % refers to the signal ratio)
Method in brief: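 Inhibition of soluble CD47/SIRPalpha ectodomain association by titrated compounds, measured as 665/615 nm time-resolved FRET ratio after sequential 30 min room-temperature incubations.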

[15] = target: Parathyroid hormone/parathyroid hormone-related peptide receptor (Homo sapiens) (UniProt Q03431); experiment: qHTS for PTHR1 Agonists: Optimization Screen against the NCGC LOPAC library (AID 1347079);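 further: GloSensor cAMP luminescence in HEK-293 GP2 cells expressing human PTHR1 with IBMX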
Method in brief: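 HEK-293 GP2 cells, PTHR1 + GloSensor cAMP; 3000 cells/well, o/n. Luciferin + IBMX 0.5mM each (stock), 1 hr 37C. Cpd titration, 1 hr 37C. Lum after 15 min RT. Ctrl M-PTH(1-15) top 10uM.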

[16] = qHTS of pediatric cancer cell lines to identify multiple opportunities for drug repurposing: Primary screen for SJ-GBM2 cells (AID 1347091); further: potency means the concentration at half of the fitted maximal effect
Method in brief: as §1

[17] = Identifying Small Molecule Inhibitors of Pancreatic Cancer Stem Cells (Panc1, Adherent) (AID 1259362); conditions: viability; further: potency means the concentration at half of the fitted maximal effect
Method in brief: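 Cytotoxicity read by CellTiter-Glo luminescence after 48 h compound exposure at 37C; percent activity scaled between DMSO-treated cells and cell-free wells. Spheroid formats used cells pre-formed 14 days in stem cell media on hydrogel.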

Sequence of Tyrosine-protein phosphatase non-receptor type substrate 1 (Homo sapiens) + Leukocyte surface antigen CD47 (Homo sapiens) (P78324 whole entry, looked up, the tested form may be a part): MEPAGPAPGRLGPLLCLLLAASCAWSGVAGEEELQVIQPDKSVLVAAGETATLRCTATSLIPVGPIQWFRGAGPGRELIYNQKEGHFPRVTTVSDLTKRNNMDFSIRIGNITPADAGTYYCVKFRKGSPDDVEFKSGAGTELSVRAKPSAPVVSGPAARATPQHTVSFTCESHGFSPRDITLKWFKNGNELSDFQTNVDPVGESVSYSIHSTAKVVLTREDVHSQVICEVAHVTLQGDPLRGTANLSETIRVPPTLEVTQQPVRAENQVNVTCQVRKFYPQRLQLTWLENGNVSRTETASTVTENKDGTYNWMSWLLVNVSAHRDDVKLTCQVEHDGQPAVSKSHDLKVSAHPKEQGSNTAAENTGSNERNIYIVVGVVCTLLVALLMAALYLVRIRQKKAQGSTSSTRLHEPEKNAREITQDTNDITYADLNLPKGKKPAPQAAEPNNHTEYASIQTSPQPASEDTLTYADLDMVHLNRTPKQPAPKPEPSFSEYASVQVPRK
Sequence of Tyrosine-protein phosphatase non-receptor type substrate 1 (Homo sapiens) + Leukocyte surface antigen CD47 (Homo sapiens) (Q08722 whole entry, looked up, the tested form may be a part): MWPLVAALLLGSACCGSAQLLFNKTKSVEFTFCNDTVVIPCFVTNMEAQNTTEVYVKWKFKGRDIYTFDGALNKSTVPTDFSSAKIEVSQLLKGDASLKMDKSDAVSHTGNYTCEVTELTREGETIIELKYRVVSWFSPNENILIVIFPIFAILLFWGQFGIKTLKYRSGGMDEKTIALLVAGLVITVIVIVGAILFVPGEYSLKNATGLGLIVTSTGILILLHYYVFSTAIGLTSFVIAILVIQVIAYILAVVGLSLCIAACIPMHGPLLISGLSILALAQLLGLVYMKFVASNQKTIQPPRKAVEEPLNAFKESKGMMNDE
Sequence of Parathyroid hormone/parathyroid hormone-related peptide receptor (Homo sapiens) (Q03431 whole entry, looked up): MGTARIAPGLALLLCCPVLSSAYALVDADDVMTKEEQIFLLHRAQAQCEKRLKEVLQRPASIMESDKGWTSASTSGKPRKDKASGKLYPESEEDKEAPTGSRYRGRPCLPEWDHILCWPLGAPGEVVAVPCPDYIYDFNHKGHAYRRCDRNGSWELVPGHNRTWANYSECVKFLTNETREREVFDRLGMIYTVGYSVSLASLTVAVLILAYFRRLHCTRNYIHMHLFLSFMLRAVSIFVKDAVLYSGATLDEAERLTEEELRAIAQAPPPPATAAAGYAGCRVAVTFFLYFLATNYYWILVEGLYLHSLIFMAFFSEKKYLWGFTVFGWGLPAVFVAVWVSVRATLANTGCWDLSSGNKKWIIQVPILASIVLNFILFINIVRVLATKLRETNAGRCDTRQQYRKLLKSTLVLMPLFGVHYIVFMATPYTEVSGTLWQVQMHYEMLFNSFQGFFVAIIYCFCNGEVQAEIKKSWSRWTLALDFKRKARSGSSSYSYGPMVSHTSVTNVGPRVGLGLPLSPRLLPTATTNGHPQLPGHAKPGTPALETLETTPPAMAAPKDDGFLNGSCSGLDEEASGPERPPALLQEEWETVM

CN1CCN(c2c(F)cc3c(=O)c(C(=O)O)cn4c3c2OCN4C)CC1
inactive: outcome [1] | Potency [2] | Potency [3] | Potency [4] | Potency [5] | Potency [6] | Potency [7] | Potency [8] | Potency [9] | Potency [10] | Potency [11] | Potency [12]

CCN(CC)CCn1c(=O)c(Cc2ccc(OC)cc2)nc2ccccc21
inactive: IC50 (viability decrease) [13] | outcome [1] | Potency [2] | Potency [3] | outcome [14] | outcome [15] | Potency [4] | Potency [5] | Potency [7] | Potency [8] | Potency [9] | Potency [10] | Potency [11] | Potency [12]

CC1=CC(=O)c2ccccc2C1=O
inactive: outcome [1] | Potency [2] | Potency [3] | Potency [4] | Potency [5] | Potency [8] | Potency [10]
active: Potency [16] 23.5 µM | Potency [6] 13.3 µM and 14.8 µM | Potency [7] 21.1 µM and 148 nM | Potency [9] 7.43 µM | Potency [11] 18.7 µM | Potency [12] 21.7 µM

COc1cc2c(Nc3ccc(Br)cc3F)ncnc2cc1OCC1CCN(C)CC1
active: IC50 (viability decrease) [13] 18.7 µM
inactive: Potency [2] | Potency [3] | Potency [4] | Potency [16] | Potency [9] | Potency [10] | Potency [11]

Cc1ccnc2c1NC(=O)c1cccnc1N2C1CC1
inactive: outcome [1] | Potency [2] | Potency [3] | Potency [4] | Potency [5] | Potency [16] | Potency [6] | Potency [8] | Potency [9] | Potency [10] | Potency [11]

COc1cc(NS(=O)(=O)c2ccc(N)cc2)nc(OC)n1
inactive: outcome [1] | Potency [2] | Potency [3] | Potency [4] | Potency [5] | Potency [16] | Potency [6] | Potency [7] | Potency [8] | Potency [9] | Potency [10] | Potency [11] | Potency [12]

CCn1cc(C(=O)O)c(=O)c2cc(F)c(N3CCNCC3)cc21
inactive: outcome [1] | Potency [2] | Potency [3] | Potency [4] | Potency [5] | Potency [16] | Potency [6] | Potency [7] | Potency [8] | Potency [9] | Potency [10] | Potency [11] | Potency [12]

NC1(c2ccc(-c3nc4ccn5c(=O)[nH]nc5c4cc3-c3ccccc3)cc2)CCC1
active: Potency [17] 20.9 µM | Potency [2] 11.6 µM | Potency [3] 9.35 µM | Potency [5] 18.7 µM | Potency [16] 5.26 µM and 13.3 µM | Potency [6] 14.8 µM and 21.1 µM | Potency [7] 332 nM and 266 nM | Potency [8] 6.85 µM | Potency [9] 2.35 µM and 11.9 µM | Potency [11] 10.5 µM | Potency [12] 19.2 µM and 17.2 µM
inactive: Potency [10]

Cc1oc(=O)oc1CN1CCN(c2cc3c(cc2F)c(=O)c(C(=O)O)c2n3C(C)S2)CC1 (centres undefined)
inactive: outcome [1] | Potency [2] | Potency [3] | Potency [4] | Potency [5] | Potency [16] | Potency [6] | Potency [7] | Potency [8] | Potency [9] | Potency [10] | Potency [11] | Potency [12]

COc1cc([C@@H]2c3cc4c(cc3[C@H](O)[C@H]3COC(=O)[C@H]23)OCO4)cc(OC)c1OC
active: IC50 (viability decrease) [13] 0.0148 µM | Potency [2] 130 nM and 11.8 nM | Potency [4] 167 nM and 5.2 nM | Potency [5] 0.0335 µM | Potency [16] 23.7 nM and 1 nM | Potency [7] 53.1 nM and 1 nM | Potency [8] 69.2 nM and 1 nM | Potency [9] 8.4 nM and 1 nM | Potency [11] 33.5 nM and 2.64 µM
inactive: Potency [3] | Potency [10] | Potency [12]

Cc1cccc(N(C)C(=S)Oc2ccc3ccccc3c2)c1
inactive: outcome [1] | Potency [2] | Potency [3] | Potency [4] | Potency [5] | Potency [6] | Potency [8] | Potency [9] | Potency [10]
active: Potency [12] 15.2 µM

CNNCc1ccc(C(=O)NC(C)C)cc1
inactive: outcome [1] | Potency [2] | Potency [3] | Potency [4] | Potency [5] | Potency [16] | Potency [6] | Potency [7] | Potency [8] | Potency [9] | Potency [10] | Potency [11] | Potency [12]

COc1cnc(NS(=O)(=O)c2ccc(N)cc2)nc1
inactive: outcome [1] | Potency [2] | Potency [3] | Potency [4] | Potency [5] | Potency [16] | Potency [8] | Potency [9] | Potency [10] | Potency [11]

CCC(=O)O[C@]1(C(=O)SCF)[C@H](C)C[C@H]2[C@@H]3C[C@H](F)C4=CC(=O)C=C[C@]4(C)[C@@]3(F)[C@@H](O)C[C@@]21C
inactive: outcome [1] | Potency [2] | Potency [3] | Potency [4] | Potency [5] | Potency [16] | Potency [7] | Potency [8] | Potency [9] | Potency [10]
